An excerpt weighted towards active compounds, which were near 3.5% of everything screened.
GPR151 activ: human GPR151 activation | Q8TDV0 | PathHunter beta-arrestin GPR151 cells, luminescence | activation, % at 11.2 µM | hit rate 1% among 650,000 | AID 1508602; in the data active = activation above about 4.9%;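 note: 0% = median of compound wells and 100% = cells with positive control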
MITF inh: blocks human microphthalmia-associated transcription factor. O75030. inhibition, % at 2.6 µM. AID 1259374. hit rate 0.91% among 650,000. AlphaScreen MITF homodimerization, bead proximity signal; in the data active = inhibition above about 50%;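 note: 0% = vehicle wells with protein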
Target sequence (O75030 whole entry, looked up): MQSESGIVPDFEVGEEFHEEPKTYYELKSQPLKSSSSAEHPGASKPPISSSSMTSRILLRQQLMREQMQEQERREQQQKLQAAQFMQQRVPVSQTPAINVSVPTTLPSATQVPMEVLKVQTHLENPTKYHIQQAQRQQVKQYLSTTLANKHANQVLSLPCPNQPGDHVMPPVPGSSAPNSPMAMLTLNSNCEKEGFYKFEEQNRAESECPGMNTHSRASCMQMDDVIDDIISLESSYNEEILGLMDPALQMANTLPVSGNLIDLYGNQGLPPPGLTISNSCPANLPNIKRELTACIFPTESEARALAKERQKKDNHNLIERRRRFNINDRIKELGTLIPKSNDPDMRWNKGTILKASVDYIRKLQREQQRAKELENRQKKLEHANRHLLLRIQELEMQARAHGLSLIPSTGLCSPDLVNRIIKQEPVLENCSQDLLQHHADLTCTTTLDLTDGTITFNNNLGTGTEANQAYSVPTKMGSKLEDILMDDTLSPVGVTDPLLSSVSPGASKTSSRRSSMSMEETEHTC
FBW7 activator: activators of human E3 ligase FBW7; AID 1259310; normalized activity (activation), % at 26.1 µM; AlphaScreen FBW7–phospho-cyclin E peptide binding, activator screen; hit rate 0.13% among 650,000; in the data active = normalized activity above about 1.9%;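 note: purified mutant Fbw7 with reduced substrate affinity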
TEAD-YAP block: TEAD-YAP interaction inhibition; inhibition, % at 9.12 µM; AID 1259422; hit rate 1.4% among 640,000; HEK-TIYL cells, TEAD-Gal4/YAP UAS-luciferase luminescence; in the data active = inhibition above about 32%;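 note: 0% = median of test compound wells and 100% = reference inhibitor wells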
MITF inh conf: human MITF inhibition, confirmation | shares compounds with MITF inh | AlphaScreen MITF homodimerization, biotin/His-MITF beads | inhibition, % at 2.6 µM | hit rate 16% among 4,700 | AID 1259372;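 active = inhibition above a cutoff derived from the DMSO control wells, cut at about 28% in these data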;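 note: 0% = MITF dimer wells with DMSO only; inhibitors lower the bead chemiluminescence by keeping MITF from dimerizing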
AlphaScreen DR: optically interferes with AlphaScreen signal in dose response; AlphaScreen optical interference counterscreen, cell-free; hit rate 6% among 480; AID 1259373; shares compounds with MITF inh; IC50, µM; call rule not given here
AlphaScreen intf2: AlphaScreen optical interference, counter-screen. shares compounds with MITF inh. LysRS AlphaScreen counterscreen, signal interference, triplicate. inhibition, % at 2.6 µM. hit rate 7.6% among 4,700. AID 1259376;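 active = inhibition above a cutoff derived from the DMSO control wells, cut at about 30% in these data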
Numbers without * were called inactive; . = no result given.

SMILES	GPR151 activ	MITF inh	FBW7 activator	TEAD-YAP block	MITF inh conf	AlphaScreen intf2	others
COc1cccc(CN2CCN(C3CCCCC3C)CC2)c1OC (stereo unspecified)	-2	86*	0	1	20	10
CN(CCOc1ccccc1)Cc1nc2ccc(Cl)cc2n1CCO	0	78*	0	-1	18	17
COc1ccc2c(C)cc(N3CCCN(C)CC3)nc2c1	1	62*	0	8	-2	-3
COc1ccc(/C=N/NC(=O)C(=O)Nc2ccc(Br)cc2)cc1	1	-5	0	-9	.	.
c1ccc(-c2ccc(NCCc3ccncc3)nc2)cc1	0	14	0	-2	.	.
CN(C)CCCNc1ncnc2sc3c(c12)CCC3	1	79*	0	20	13	30*
COc1ccc(OC)c(CN2CCN(Cc3ccc(Br)cc3)CC2)c1	-1	77*	0	-3	0	-1
COc1cccc(C(=O)Nc2nc3ncccc3cc2-c2ccccc2)c1OC	-1	1	0	-7	.	.
C=CCNC(=O)c1cc(-c2ccc3c(c2)OCO3)on1	-1	0	0	-16	.	.
COc1ccc(OC)c(C2C3=C(CC(C)(C)CC3=O)Nc3ccc4ncccc4c32)c1 (stereo unspecified)	1	0	0	19	.	.
O=C(c1cccs1)N1CCN(c2ccc([N+](=O)[O-])cc2F)CC1	-1	62*	0	-1	3	-1
COc1ccc(N(CC(=O)NC2CCCCCC2)S(C)(=O)=O)cc1OC	0	-3	0	5	.	.
COc1cc(CN2CCN(Cc3ccccc3F)CC2)cc2c1OCO2	-1	81*	0	-6	0	6
CC1CCC(N2CCN(Cc3ccccc3F)CC2)CC1 (stereo unspecified)	-1	63*	0	7	-4	10
O=C(CN1CCN(CC(=O)c2ccco2)CC1)NCc1ccccc1Cl	0	66*	0	-12	9	18
Cn1cc(SCC(=O)Nc2cccc3ccccc23)c2ccccc21	-1	2	0	-5	.	.
CCN(CC(=O)Nc1ccccc1OC)CC(=O)Nc1ccccc1-c1ccccc1	0	82*	-1	44*	20	29
Cc1cnc(Nc2ncccn2)nc1NCc1cccc(C(F)(F)F)c1	0	-11	0	0	.	.
Fc1ccc(N2CN(Cc3ccco3)CNC2=S)cc1	0	4	0	12	.	.
CC(C)N1CCN(C(=O)c2ccncc2)CC1	-1	78*	0	1	-3	0
Oc1ccc(CNc2ccccc2F)c2cccnc12	-1	68*	-1	2	70*	100*
CCOC(=O)c1cccc(C(=O)Nc2ccccc2C(=O)OC)n1	-2	21	0	1	.	.
COCCNCC(=O)Nc1nc(C)cs1	1	70*	0	-2	15	19
c1ccc(CN2CCC(N3CCN(C4CC5CCC4C5)CC3)CC2)cc1 (stereo unspecified)	2	35	0	5	.	.
CCOC(=O)c1ccc(S(=O)(=O)NCCN2CCOCC2)cc1	0	54*	0	4	-5	-6
SMILES	GPR151 activ	MITF inh	FBW7 activator	TEAD-YAP block	MITF inh conf	AlphaScreen intf2	others
CCCN(CCC)S(=O)(=O)c1ccc(OCC)c2ccccc12	0	65*	1	7	1	10
CCOc1ccc(/C=C/C(=O)Nc2ccc(N3CCOCC3)cc2)cc1	0	87*	0	13	7	14
Nc1ncc(N=Nc2cc(C(=O)O)ccc2Cl)s1	-2	9	0	3	.	.
CC(=O)c1ccc(NC2=C(N3CCOCC3)C(=O)c3ccccc3C2=O)cc1	0	3	0	0	.	.
CC(=O)c1ccc(NC(=O)Cn2c(-c3nonc3N)nc3ccccc32)cc1	0	4	0	5	.	.
COc1ccc(Cl)cc1C(=O)N/C(=C\c1cccc([N+](=O)[O-])c1)C(=O)Nc1cccc(C(C)=O)c1	-1	7	0	-11	.	.
COc1ccc(CN2CCN(Cc3ccncc3)CC2)c(OC)c1OC	0	62*	0	10	-2	-1
COc1ccc(CN2CCN(Cc3ccc(OC)cc3OC)CC2)cc1	0	65*	0	1	5	13
CCN1CCN(CCCCOc2ccc(CCC(C)=O)cc2)CC1	-1	66*	0	-6	10	19
COc1ccc(CN2CCN(Cc3ccc(F)cc3)CC2)cc1OC	1	26	0	-3	.	.
Cc1ccc(C)c(OCCOCCN2CC(C)OC(C)C2)c1C (stereo unspecified)	0	52*	0	2	-6	-4
CCn1c(SCC(=O)NC(=O)Nc2ccc3c(c2)OCCO3)nnc1-c1cccs1	0	-1	0	-4	.	.
CCOc1ccc(NC(=O)c2ccoc2C)c([N+](=O)[O-])c1	0	22	0	-20	.	.
CCSCCOC(=O)C1=C(C)NC2=C(C(=O)C(C(=O)OC)C(C)C2)C1c1cccc(OCc2ccccc2)c1 (stereo unspecified)	0	71*	0	-2	-18	-8
CN1CCN(CCCNC(=O)c2cc3c(-c4ccc(Cl)cc4)nn(C)c3s2)CC1	2	14	1	-5	.	.
CCc1ccc(N(CC(=O)NCc2ccccc2C)S(C)(=O)=O)cc1	-2	14	1	-50	.	.
Cc1cc(NC(=O)COC(=O)CCCCC(=O)c2[nH]c(=O)[nH]c2C)no1	1	116*	-2	9	112*	93*
O=C(O)c1cccc(-n2cccc2/C=C2/NC(=O)N(c3cccc(Cl)c3)C2=O)c1	0	21	0	5	.	.
C/C=C/c1ccc(OCCCCNCCN2CCOCC2)c(OC)c1	2	61*	0	10	3	17
COc1cccc(CN2CCCC(C(=O)NN)C2)c1OC (stereo unspecified)	0	55*	0	27	-7	-2
NC(=O)C1CCN(C(=O)C2CCN(c3ncnc4c3sc3cccc(F)c34)CC2)CC1	1	-2	0	10	.	.
CCS(=O)(=O)N1CCN(Cc2nc3ccc(OC)cc3[nH]2)CC1	-2	62*	-1	-7	14	22
COc1cc(CN2CCN(C(=O)CC(C)C)CC2)cc(OC)c1OC	1	70*	0	4	6	2
Cc1ccc(-c2noc(C3CCN(S(=O)(=O)c4ccc5c(c4)OCCO5)CC3)n2)o1	0	63*	0	6	8	17
COc1cc(OC)c(OC)cc1CN1CCN(C(=O)c2cccnc2)CC1	-1	68*	0	-12	4	4
O=C1C(=C2C=CN(CCc3ccccc3)C=C2)C(=O)c2ccccc21	-1	-7	0	-65	.	.
COc1cc(CN2CCN(Cc3ccccn3)CC2)cc(OC)c1OC	-1	79*	0	-5	1	15
CC(NC(=O)Cc1ccccc1Cl)c1ccc(F)cc1 (stereo unspecified)	-1	58*	0	-4	5	7

Screens (PubChem)
